HSP90 inh: HSP90 refolding inhibition in rabbit reticulocyte lysate; luciferase refolding luminescence, 3 h; inhibition, % at 5.6 µM; hit rate 0.91% among 290,000; AID 1789;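 active = inhibition above the screen-wide mean plus 3 SD, computed separately per campaign, cut at about 16% in these data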;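 also: inhibitors lower the luminescence because luciferase stays unfolded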
HSF1 inhib: HSF1 inhibition. AID 2098. hit rate 0.77% among 300,000. NIH3T3-HGL HSE-luciferase, MG132-induced, luminescence 8 h; active compounds read low. activity change, negative = inhibition, % at 7.5 µM (by protocol);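 active = more than half of replicate wells show activity change below -50%, luminescence cut by over half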;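 also: luciferase reports HSF-1 transcriptional activity via heat shock element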
PG9 binder: binds the HIV-1 gp120 antibody PG9. TR-FRET gp120-PG9 antibody binding. inhibition, % at 6.7 µM. hit rate 0.43% among 360,000. AID 624416; in the data active = inhibition above about 8.5%
AI-2 QS modul: modulates the Vibrio harveyi AI-2 quorum sensing system; Vibrio harveyi JMH597 AI-2 luminescence/OD600 ratio, 9 h; active compounds read low; strain lacks LuxN and CqsS sensors; 0 = neutral-control median; activity change, % at 7.5 µM; hit rate 0.4% among 300,000; AID 2094; in the data active = activity change below about -75%, passing the limit was not always enough;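 also: luminescence divided by OD600 gain over 9 h not by final OD600 alone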
SMARCA2 activ: increases SMARCA2 function in MMTV reporter cells. activation, % at 9.1 µM. hit rate 1% among 370,000. AID 652017. MG213 cells, MMTV-luciferase reporter, dexamethasone, overnight; in the data active = activation above about 7.8%
FXN GAA850 act: activators of GAA850 frataxin (FXN) promoter; HEK293 lucGAA850 FXN promoter luciferase reporter, 24 h; percent of 10 µM SAHA response; activation, % at 6 µM; hit rate 0.56% among 360,000; AID 540364;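 active = activation above the average of all compounds screened plus 3 SD, cutoff fixed separately per campaign, cut at about 7.5% in these data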
GAA30 FXN cntr: activates GAA30 frataxin promoter, counter-screen for GAA850 activators. HEK293 lucGAA30 FXN promoter luciferase, 24 h; DMSO = 0%, 5 µM ipriflavone = 100%. shares compounds with FXN GAA850 act. hit rate 66% among 1,900. activation, % at 6 µM;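 active = mean activation above the mean of solvent-only control wells plus 3 SD, cut at about 22% in these data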;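 also: counterscreen of GAA850 promoter hits where activity marks nonselective or luminescence artifacts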
FXN GAA850 conf: GAA850 FXN promoter activation confirmation. shares compounds with FXN GAA850 act. HEK293 lucGAA850 FXN promoter luciferase reporter, 24 h; 100% = activation by SAHA. activation, % at 6 µM. hit rate 86% among 1,900. AID 588351;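 active = mean activation above a set limit taken from the primary screen, cut at about 8% in these data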
PG9 binder conf: confirmation of small molecules binding HIV-1 gp120 antibody PG9; shares compounds with PG9 binder; TR-FRET PG9 antibody binding, biochemical; inhibition, % at 6.7 µM; hit rate 90% among 1,500; in the data active = inhibition above about 9%
PGV04 Ab binding: binds control antibody PGV04 in PG9 binder counter-screen; inhibition, % at 6.7 µM; AID 651604; TR-FRET PGV04 antibody-gp120 binding, biochemical; hit rate 95% among 1,500; shares compounds with PG9 binder; in the data active = inhibition above about 9.5%
PG9 bind DR: PG9 antibody binding, dose response; shares compounds with PG9 binder; IC50, µM; TR-FRET PG9 antibody-gp120 binding inhibition; AID 651848; 95 tested, under 10 active; in the data active = IC50 below about 10 µM
PGV04 binding DR: PGV04 binding, dose response counter-screen. TR-FRET binding to control antibody PGV04. IC50, µM. shares compounds with PG9 binder. hit rate 20% among 95. AID 651937
PG126 DR counter: counter-screen for PG9 binders: binding to control antibody PG126; shares compounds with PG9 binder; IC50, µM; hit rate 20% among 95; TR-FRET binding to antibody PG126, counterscreen
SMARCA2 conf: SMARCA2 activation, confirmation screen; AID 652260; shares compounds with SMARCA2 activ; activation, % at 9.1 µM; MG213 cells, MMTV-luciferase with dexamethasone, luminescence, overnight; MG213 cells expressing E1A, Rb sequestered; DMSO wells 0%, reference activator 100%; hit rate 30% among 3,500;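 active = activation above its plate's cutoff, the mean activation of tested wells plus 3 SD, cut at about 7.9% in these data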
VP16 Luc act: GAL4-VP16 reporter activation counter-screen; shares compounds with SMARCA2 activ; hit rate 41% among 3,500; AID 686939; HEK293 GAL4-VP16 pG5luc reporter, luciferase luminescence; scaled: DMSO wells 0%, SAHA wells 100%; activation, % at 9.1 µM;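 active = activation above the solvent-only control well mean plus 3 SD, averaged across control plates, cut at about 5.2% in these data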
Each line names hits and unclear results; the compound was inactive in the other large screens (follow-up assays come after a bar, where shown). Shown are actives, neighbours in structure and some others; about 3.4% of the full set was active somewhere. Rule as the data show it, unless noted: active = IC50 below about 9 µM; inactive = the rest.

Cc1cc(C)cc(NC(=O)/C=C/c2ccc([N+](=O)[O-])s2)c1	SMARCA2 activ 8.8, FXN GAA850 act 8.7 | GAA30 FXN cntr inactive | FXN GAA850 conf 18 | SMARCA2 conf inactive | VP16 Luc act inactive
CCc1ccccc1NC(=O)CNC(=O)CCc1nc2sc3c(c2c(=O)[nH]1)CCCC3	PG9 binder 19 (no result: HSP90 inh) | PG9 binder conf 21 | PGV04 Ab binding 38
Cc1cccc(Nc2nn3c(=O)c4ccccc4nc3s2)c1	PG9 binder 28 | PG9 binder conf 62 | PGV04 Ab binding 69
CCOc1ccccc1NC(=O)N1CCCC1C(=O)Nc1nnc(CC)s1 (stereo not drawn)	none
Cc1ccc(NCc2ccccc2O)cc1C	none
O=C1C2C3c4ccccc4C(c4ccccc43)C2C(=O)N1c1cccc2cccnc12 (stereo not drawn)	PG9 binder 10 | PG9 binder conf inactive | PGV04 Ab binding inactive
O=C(NN=Cc1cccc(OCc2ccccc2)c1)c1cc(-c2ccc(Cl)cc2)n[nH]1	none (no result: HSP90 inh, HSF1 inhib, PG9 binder, AI-2 QS modul, FXN GAA850 act)
COCCCNC1=C(Cl)C(=O)c2ccccc2C1=O	none
CC[C@@]1(O)C(=O)OCc2c1cc1n(c2=O)Cc2cc3c(CN(C)C)c(O)ccc3nc2-1	PG9 binder 12 (no result: HSP90 inh) | PG9 binder conf 12 | PGV04 Ab binding 20
Cc1cc(/C=c2\sc3nc4ccccc4n3c2=O)c(C)n1-c1ccc(C(=O)O)cc1	none
Brc1cccc(-c2nc3ccc(Br)cn3c2Cc2ccccc2)c1	none (no result: HSP90 inh, HSF1 inhib, AI-2 QS modul, FXN GAA850 act)
O=[N+]([O-])c1cc(Cl)cc(/C=N/Nc2nc3ccccc3s2)c1O	none
O=C(Cn1cccc1C(=O)c1ccccc1)NCCc1ccc(Cl)cc1	PG9 binder 9.4 | PG9 binder conf inactive | PGV04 Ab binding 10
O=C(Nc1ccc2c(c1)C(=O)NC2=O)c1cccc(Cl)c1	PG9 binder 17 | PG9 binder conf 28 | PGV04 Ab binding 47
Cc1ccc(-n2c(SCC(=O)Nc3ccc(S(=O)(=O)Nc4nccs4)cc3)nnc2-c2cccs2)cc1	none (no result: HSP90 inh, HSF1 inhib, PG9 binder, AI-2 QS modul, FXN GAA850 act)

Screening results deposited in PubChem by several laboratories.
